Hits are enriched below; roughly 3.1% of the tested compounds scored in any of these assays.
KKLEB tox – cytotoxicity in KKLEB CF airway cells, primary screen, cytotoxicity control for CF NF-kB inhibitor project, cell-based, uHTS, fluorescence assay plates; KKLEB CF airway cells viability, ATPlite luminescence, overnight; hits give low values; cells stimulated with P. aeruginosa culture filtrate; activity change (cytotoxicity), % at 5 µM; actives 0.36% (n = 360,000); AID 602141, 2011;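 active = corrected activity change at or below -50% at 5 µM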
Peg3 prom inh – Peg3 promoter-driven luciferase inhibitors, primary screen, cell-based, HeLa, luciferase luminescence. HeLa PEG-Prom luciferase reporter, overnight. inhibition, % at 20 µM. actives 1.7% (n = 360,000). AID 588405, 2011;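 active = inhibition of at least 50% at 20 µM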
ABHD5 PLIN5 PPI – ABHD5-PLIN5 interaction inhibitors, primary screen, cell lysate, split luciferase complementation, luminescence; Split G. princeps luciferase complementation, 4 h; inhibition, % at 4 µM; actives 0.78% (n = 360,000);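 active = inhibition above the mean inhibition across every tested compound plus 3 SD, cut at about 22% in these data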;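 also: 0% = DMSO only wells and the 100% control is not disclosed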
MITF TRPM1 inh – inhibitors of MITF-dependent TRPM1 promoter reporter, primary screen, cell-based, SK-MEL-5, single point, luciferase. actives 0.83% (n = 330,000). SK-MEL-5 TRPM1 promoter luciferase, 24 h. inhibition, % at 12.5 µM. AID 488899, 2010;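 active = mean inhibition across replicates of 60% or more, whatever share of single replicates reaches that level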
CF NFkB block – inhibitors of PAF-induced NF-kB signaling, primary screen, cell-based, GFP fluorescence, uHTS. KKLEB NF-kB-GFP reporter, GFP fluorescence overnight. inhibition, % at 5 µM. actives 0.86% (n = 360,000). AID 588850, 2011;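 active = at least 50% inhibition at 5 µM, scaled per plate between neutral and stimulator controls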;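 also: PAF is a Pseudomonas aeruginosa culture filtrate used as stimulus; plate controls were PAF-stimulated DMSO wells for no effect and unstimulated DMSO wells for full effect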
HIF-2a block – HIF-2a reporter inhibitors, primary screen, luminescence, 786-0 RCC cells; 786-0 RCC cells HIF-2a reporter, luciferase luminescence, overnight; inhibition, % at 18.8 µM; actives 0.72% (n = 360,000); AID 624352, 2012;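 active = inhibition of the luminescence signal of 40% or more relative to plate controls, in a single-dose primary screen at 18.75 µM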
* = called active by the depositor; nt = no result shown.

SMILES | KKLEB tox | Peg3 prom inh | ABHD5 PLIN5 PPI | MITF TRPM1 inh | CF NFkB block | HIF-2a block
Cn1cnnc1SCC(=O)NC1CCCCCC1 | 6 | 10 | 4 | 10 | -6 | 12
CC(C)(C)C(=O)Nc1cc(NC(=O)C(C)(C)C)cc(C(=O)NNC(=O)c2ccncc2)c1 | -10 | 7 | 2 | 9 | 11 | 13
Cn1c(N=Nc2ccccc2)nc2ccccc21 | -53* | -209 | -6 | 14 | -21 | -25
Cn1c(Nc2ccc(Cl)cc2)cc(=O)n(C)c1=O | 10 | 8 | 6 | 17 | -17 | 22
O=C(CN1C(=O)c2ccccc2S1(=O)=O)c1ccccc1 | 1 | 53* | 2 | 60 | 0 | 46*
O=C(c1c[nH]c(C(=O)C(Cl)(Cl)Cl)c1)c1ccc(F)cc1Cl | 8 | 54* | 2 | 5 | 16 | -2
CC1(C)CC(=O)c2c(O)cc(OCC(=O)Nc3ccc(S(N)(=O)=O)cc3)cc2O1 | 11 | 13 | -3 | -6 | 0 | 15
COc1cc([C@H]2c3[nH]c4ccccc4c3C[C@H]3C(=O)N4[C@@H](c5cc(OC)c(OC)c(OC)c5)c5[nH]c6ccccc6c5C[C@H]4C(=O)N23)cc(OC)c1OC | -23 | 39 | -1 | nt | 39 | 52*
O=C(O)c1cc(N2N=C(C(F)(F)F)/C(=C/C=C/c3ccco3)C2=O)ccc1Cl | 5 | 14 | 22* | 17 | -7 | 15
CC(C)[C@H](NC(=O)C1CC(=O)N(c2ccc3c(c2)OCO3)C1)C(=O)NC1CCCC1 (some centres undefined) | -18 | 9 | -4 | -2 | 3 | -1
N#C/C(=C\C=C\c1ccccc1[N+](=O)[O-])c1nc(-c2ccc3c(c2)OCO3)cs1 | -54* | 18 | 1 | 8 | -7 | -7
COc1ccc(N=C2S/C(=C\c3ccc(N4CCOCC4)o3)C(=O)N2CCc2c[nH]c3ccccc23)cc1 | -16 | 101* | 72* | 58 | -9 | 92*
O=C(NCc1cccs1)C1CCCN1C(=O)Nc1ccccc1Cl (centres undefined) | 6 | 7 | 3 | 1 | -9 | 17
COc1cc(C(=O)NC(=S)NNC(=O)c2ccc3c(c2)OCO3)cc(OC)c1OC | 7 | 19 | -8 | 5 | -3 | 13
O=Cc1ccc(O)c2ncccc12 | -4 | 39 | -3 | 63* | -2 | 9
COc1ccc(-c2nn(-c3ccccc3)cc2C(=O)N/N=C/c2ccc([N+](=O)[O-])o2)cc1 | -19 | 30 | 4 | 90* | 6 | -2
CSc1ccc(Cl)c(C(=O)NCc2ccco2)c1 | 6 | -11 | 9 | -4 | 6 | -7
C=CCNC(=S)N/N=C(\C)c1ccccn1 | -19 | 75* | 6 | 59 | 20 | 11
Cc1cccc(-c2nnc(SCC(=O)Nc3cccc(C(=O)N4CCOCC4)c3)n2C)c1 | -10 | 4 | 1 | -2 | -1 | 17
Cc1nc2ccccc2n1CCOc1ccccc1 | -12 | -4 | 0 | 7 | 2 | 11
Cc1cc(C)c(S(=O)(=O)N2CCc3ccccc32)c(C)c1 | -12 | 16 | -10 | 16 | -1 | 19
Cc1ccc(C(=O)Nc2nc(C(N)Cc3ccc(C(F)(F)F)cc3)cs2)cc1 (centres undefined) | -8 | 96* | -16 | nt | 12 | 9
CN(C)CCCN(C(=O)c1ccc(S(=O)(=O)N2CCCC2)cc1)c1nc2ccc(Br)cc2s1 | -14 | -11 | 16 | 83* | -2 | -16
CC(=O)OCC(=O)[C@@]1(O)CC[C@H]2[C@@H]3CCC4=CC(=O)C=C[C@]4(C)[C@@]3(F)[C@@H](O)C[C@@]21C | -16 | 4 | -1 | -10 | 65* | 23
CCN(CC)CCNC(=O)c1ccc(CS(=O)(=O)c2ccccc2C)o1 | 4 | -33 | 4 | 14 | -8 | 19
SMILES | KKLEB tox | Peg3 prom inh | ABHD5 PLIN5 PPI | MITF TRPM1 inh | CF NFkB block | HIF-2a block
CCCOc1ccc(/C=C2/C(=O)ON=C2C)cc1Cl | -18 | 65* | 0 | 14 | -39 | 4
COc1cc(OC)cc(-c2nc3ccccc3c(=O)n2OC(=O)c2ccccc2C)c1 | 3 | 53* | -2 | -3 | 39 | -10
CCN(CC)S(=O)(=O)c1ccc(OC(C)C)c(NC(=O)c2c3c(nc4ccccc24)CCN(Cc2ccccc2)C3)c1 | -28 | 55* | 18 | 17 | 20 | 15
COc1ccc2cc(C)c3nnc(SCC(=O)Nc4nc(-c5ccccc5)cs4)n3c2c1 | -52* | 15 | 3 | 11 | 32 | 5
CS(=O)(=O)N1CCC(C(=O)NNC(=O)Nc2ccc(F)c(Cl)c2)CC1 | 14 | 7 | 7 | 7 | -5 | 5
Cc1ccc(C(=O)O/N=C(\N)c2ccccc2)c(Cl)c1 | -32 | 34 | -5 | 51 | -6 | 12
Cc1ccccc1-n1ncc2c1CC(C)(C)CC2NC(=O)c1cn[nH]c1C (centres undefined) | 31 | 9 | 0 | 3 | 4 | 12
CCOC(=O)c1cnc(-n2nc(C)cc2C)nc1Nc1ccc(O)cc1 | 17 | 24 | -1 | 71* | -9 | 14
CC1C[N+](=C2C=C(N3CCOCC3)CC(C)(C)C2)CC(C)O1 (centres undefined) | 3 | -8 | 1 | 8 | -2 | 16
O=C(CNC(=O)c1ccccc1)OCc1nc2ccccc2s1 | 6 | -205 | 4 | -13 | -13 | -221
C=C(C)COc1ccc(-c2n[nH]c(C)c2-c2ccc(OC)cc2)c(O)c1 | -15 | 80* | -16 | 6 | -11 | 19
CCOc1ccc(-n2c(-c3ccccc3)c[n+]3c2CCCCC3)cc1 | 4 | 14 | -2 | 63* | -8 | 11
Nc1c(N2CCCC2)cc(Cl)c2nonc12 | -4 | -9 | -35 | 74* | -8 | 3
COc1ccc2nc3cc(Cl)ccc3c(Nc3ccc(O)c(CN4CCN(C)CC4)c3)c2c1 | -5 | 95* | 6 | 106* | -60 | -49
CC(C)(C)NC(=O)CN(Cc1cccs1)C(=O)C1COc2ccccc2O1 (centres undefined) | 6 | 17 | 1 | -8 | 8 | -11
Clc1ccc(/C=C/c2nc3ccccc3[nH]2)cc1 | -74* | -50 | -1 | 19 | -14 | -46
O=C(CN1c2ccccc2Sc2ccccc21)NNC(=S)Nc1ccc(Cl)cc1Cl | -17 | 50* | -6 | -3 | 26 | 0
COc1ccc(CCNC(=O)C2=CCN(S(=O)(=O)c3ccc(F)cc3)CC2)cc1OC | 3 | 10 | 2 | -21 | -12 | 14

Bioassay records deposited in PubChem by several laboratories.
